Data on 30 sequences can be found in the supplement of paper PMC12645437, “Orthogonal IMiD-Degron Pairs Induce Selective Protein Degradation in Cells” (ACS Chemical Biology, 2025).

For this test, the target named is T1, CRBN, Q96SW2.
T1 chain: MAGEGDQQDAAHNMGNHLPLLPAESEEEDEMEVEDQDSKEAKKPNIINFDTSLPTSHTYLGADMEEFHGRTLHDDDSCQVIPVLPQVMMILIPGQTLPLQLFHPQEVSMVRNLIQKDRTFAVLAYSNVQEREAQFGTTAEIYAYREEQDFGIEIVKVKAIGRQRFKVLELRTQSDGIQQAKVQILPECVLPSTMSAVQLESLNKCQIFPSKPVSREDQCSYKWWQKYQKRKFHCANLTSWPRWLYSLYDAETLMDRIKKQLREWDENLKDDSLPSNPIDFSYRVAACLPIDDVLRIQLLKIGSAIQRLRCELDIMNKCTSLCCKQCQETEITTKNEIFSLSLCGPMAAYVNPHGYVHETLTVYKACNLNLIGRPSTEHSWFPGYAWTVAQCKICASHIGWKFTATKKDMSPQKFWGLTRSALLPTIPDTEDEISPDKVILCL
In words: log2 fold change of degron read counts, EGFP-low vs EGFP+ sorted cells (limma voom), compound-induced degradation; higher = more compound-induced degradation of the degron-EGFP fusion; degrons are variants of IKZF1/3 zinc finger 2; compound dose not given here. The following applies: Jurkat, 18 h.

[1] abbreviates: compound: compound 19 (5-tert-butyl-thalidomide).
[2] abbreviates: compound: compound 22 (5-morpholino-thalidomide).
[3] abbreviates: compound: compound 33 (diphenyl IMiD analogue).

In all, about 8,300 sequences were measured (“log2 fold change of degron read counts, EGFP-low vs EGFP+ sorted cells (limma voom), compound-induced degradation”: median about -1.1, highest 2% from about 3.2 on). The sample as a whole holds a higher share of the highest values than the screen did.
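Note: pooled lentiviral library of zinc finger degron-EGFP fusions in mCherry-positive Jurkat cells, FACS-sorted after compound exposure, with degron abundance counted by next-generation sequencing.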

In the case of FNCPVCGATFTQKGNLLRHIKL [46F_47N_49P_50V_52G_53A_54T_55F_67L_, Q9UKT9], the “log2 fold change of degron read counts” value under setting [1] is 1.23, the “log2 fold change of degron read counts” value under setting [2] was -0.0199, the “log2 fold change of degron read counts” value under setting [3] was 1.21 and the “log2 fold change of degron read counts” value (compound: thalidomide) turned out to be 0.0692.
On the same counts, the results for FDCPVCGATFTQKGNLLRHIKL [46F_47D_49P_50V_52G_53A_54T_55F_67L_, Q9UKT9] are 1.07, -0.459, 0.762 and 1.24.
On the same counts, the results for FLCPVCGATFTQKGNLLRHIKL [46F_47L_49P_50V_52G_53A_54T_55F_67L_, Q9UKT9] are -1.39, -1.44, 0.984 and 1.09.
For the sequence FQCPVCGATFTQKGNLLRHIKL [46F_47Q_49P_50V_52G_53A_54T_55F_67L_, Q9UKT9], the “log2 fold change of degron read counts” value is, setting by setting: under setting [1], 0.396; under setting [2], 2.89; under setting [3], 2.57; (compound: thalidomide) 3.79.
The corresponding values for FWCPVCGATFTQKGNLLRHIKL [46F_47W_49P_50V_52G_53A_54T_55F_67L_, Q9UKT9] are 2.12, 3.45, 1.55 and 0.523.
The corresponding values for FVCPVCGATFTQKGNLLRHIKL [46F_47V_49P_50V_52G_53A_54T_55F_67L_, Q9UKT9] are -1.12, 1.27, 1.62 and 2.01.
As to FKCPVCGATFTQKGNLLRHIKL [46F_47K_49P_50V_52G_53A_54T_55F_67L_, Q9UKT9], the “log2 fold change of degron read counts” value is -1.61 under setting [1], -2.57 under setting [2], -2.5 under setting [3] and -0.961 (compound: thalidomide).
The corresponding values for FMCPVCGATFTQKGNLLRHIKL [46F_47M_49P_50V_52G_53A_54T_55F_67L_, Q9UKT9] are -1.09, 0.0816, 1.9 and 1.06.
The corresponding values for FFCPVCGATFTQKGNLLRHIKL [46F_47F_49P_50V_52G_53A_54T_55F_67L_, Q9UKT9] are 2.59, 3.54, 1.59 and 1.17.
On the same counts, the results for FECPVCGATFTQKGNLLRHIKL [46F_47E_49P_50V_52G_53A_54T_55F_67L_, Q9UKT9] are -0.45, -0.774, 1.74 and 2.82.
FCCPVCGATFTQKGNLLRHIKL [46F_47C_49P_50V_52G_53A_54T_55F_67L_, Q9UKT9]: the “log2 fold change of degron read counts” value under setting [1] was determined as 1.17, the “log2 fold change of degron read counts” value under setting [2] came to 1.86, the “log2 fold change of degron read counts” value under setting [3] turned out to be 2.81 and the “log2 fold change of degron read counts” value (compound: thalidomide) was determined as 2.11.
Regarding FGCPVCGATFTQKGNLLRHIKL [46F_47G_49P_50V_52G_53A_54T_55F_67L_, Q9UKT9], the “log2 fold change of degron read counts” value was 3.66 under setting [1], 2.4 under setting [2], 2.06 under setting [3] and 1.12 (compound: thalidomide).
Consider FRCNQCGHPFTQKGNLLRHIKL [46F_47R_49N_50Q_52G_53H_54P_55F_67L_, Q9UKT9], for which the “log2 fold change of degron read counts” value under setting [1] is -1.26, the “log2 fold change of degron read counts” value under setting [2] is -1.57, the “log2 fold change of degron read counts” value under setting [3] is -1.18 and the “log2 fold change of degron read counts” value (compound: thalidomide) is -0.69.
The corresponding values for FWCPICGRRFTQKGNLLRHIKL [46F_47W_49P_50I_52G_53R_54R_55F_67L_, Q9UKT9] are -0.549, 1.78, -0.519 and -0.365.
Turning to FDCNQCGRPFTQKGNLLRHIKL [46F_47D_49N_50Q_52G_53R_54P_55F_67L_, Q9UKT9], the “log2 fold change of degron read counts” value is -2.11 under setting [1], -2.72 under setting [2], -2.47 under setting [3] and -2.01 (compound: thalidomide).
The corresponding values for FTCEVCGAKFTQKGNLLRHIKL [46F_47T_49E_50V_52G_53A_54K_55F_67L_, Q9UKT9] are 0.575, 1.8, -0.259 and 2.77.
The corresponding values for FVCPICGHVFTQKGNLLRHIKL [46F_47V_49P_50I_52G_53H_54V_55F_67L_, Q9UKT9] are -1.93, -1.85, -1.17 and -0.831.
In the case of FFCNQCGHRFTQKGNLLRHIKL [46F_47F_49N_50Q_52G_53H_54R_55F_67L_, Q9UKT9], the “log2 fold change of degron read counts” value under setting [1] was -1.77, the “log2 fold change of degron read counts” value under setting [2] was -1.83, the “log2 fold change of degron read counts” value under setting [3] is -1.97 and the “log2 fold change of degron read counts” value (compound: thalidomide) was -1.98.
In the case of FTCSVCGHMFTQKGNLLRHIKL [46F_47T_49S_50V_52G_53H_54M_55F_67L_, Q9UKT9], the “log2 fold change of degron read counts” value was -2.72 under setting [1], -3.24 under setting [2], -2.66 under setting [3] and -2.24 (compound: thalidomide).
On the same counts, the results for FYCPVCGATFTQKGNLLRHIKL [46F_47Y_49P_50V_52G_53A_54T_55F_67L_, Q9UKT9] are 2.81, 3.38, 2.28 and 1.02.
The corresponding values for FACPVCGATFTQKGNLLRHIKL [46F_47A_49P_50V_52G_53A_54T_55F_67L_, Q9UKT9] are 3.23, 1.68, 1.17 and 0.555.
On the same counts, the results for FHCPVCGATFTQKGNLLRHIKL [46F_47H_49P_50V_52G_53A_54T_55F_67L_, Q9UKT9] are 1.14, 1.21, 1.72 and -0.00776.
With FWCNQCGHQFTQKGNLLRHIKL [46F_47W_49N_50Q_52G_53H_54Q_55F_67L_, Q9UKT9], the “log2 fold change of degron read counts” value is, setting by setting: under setting [1], -2.03; under setting [2], -2.39; under setting [3], -2.26; (compound: thalidomide) -1.81.
On the same counts, the results for FTCNICGAIFTQKGNLLRHIKL [46F_47T_49N_50I_52G_53A_54I_55F_67L_, Q9UKT9] are -1, 0.0209, 0.936 and 1.06.
Consider FWCDICGANFTQKGNLLRHIKL [46F_47W_49D_50I_52G_53A_54N_55F_67L_, Q9UKT9], for which the “log2 fold change of degron read counts” value runs as follows: under setting [1], 2.81; under setting [2], 3.71; under setting [3], 1.34; (compound: thalidomide) 0.139.
The corresponding values for FLCDICGANFTQKGNLLRHIKL [46F_47L_49D_50I_52G_53A_54N_55F_67L_, Q9UKT9] are -1.24, -1.68, 0.196 and -0.528.
FCCDICGANFTQKGNLLRHIKL [46F_47C_49D_50I_52G_53A_54N_55F_67L_, Q9UKT9]: the “log2 fold change of degron read counts” value under setting [1] worked out at 0.761, the “log2 fold change of degron read counts” value under setting [2] was found to be 0.588, the “log2 fold change of degron read counts” value under setting [3] is 0.858 and the “log2 fold change of degron read counts” value (compound: thalidomide) is -0.326.
The corresponding values for FYCDICGANFTQKGNLLRHIKL [46F_47Y_49D_50I_52G_53A_54N_55F_67L_, Q9UKT9] are 2.78, 3.42, 1.2 and -0.676.
On the same counts, the results for FECDICGANFTQKGNLLRHIKL [46F_47E_49D_50I_52G_53A_54N_55F_67L_, Q9UKT9] are -1.28, -2.43, 0.537 and 0.012.
The corresponding values for FHCDICGANFTQKGNLLRHIKL [46F_47H_49D_50I_52G_53A_54N_55F_67L_, Q9UKT9] are -0.867, -0.624, -1.82 and -2.82.
